# Assay outcomes from PubChem.
# Rows were chosen to be rich in hits. Some 9.3% of all compounds tested hit in one or more screens of this group.
# ELG1 genotox: genotoxicity induction in ELG1-luciferase HEK293T cells. HEK293T ELG1-luciferase reporter, luminescence, 16 h. Potency, µM (titrated, usually from 46 µM), actives largely listed as activators. hit rate 1.3% among 330,000. AID 504466; note: nearly all actives have a fitted effect of over 60% in size
#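 Reporter readout depends on ELG1 protein level, which increases with genetic stress. After 16 hr compound exposure at 37 °C, luciferase activity was quantified using ONE-Glo.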
# NPC1 promoter act: NPC1 promoter activation; Huh7 NPC1 promoter luciferase reporter, 24 h; Potency, µM (series often up to 9.22 µM), usual class: activators; hit rate 2.4% among 320,000; note: nearly all actives have a fitted effect of over 60% in size
#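 Huh7 cells stably carrying NPC1 promoter–luciferase, plated in Opti-MEM with 10% FBS for 2 h, were exposed to compound in DMSO for 24 h at 37 °C; luciferase reagent was added for 10 min and luminescence read.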
# Rab9 prom act: Rab9 promoter activation; Huh7 Rab9 promoter-luciferase reporter, luminescence, 24 h; Potency, µM (highest dose often 9.22 µM), actives largely listed as activators; hit rate 2.8% among 320,000; note: nearly all actives have a fitted effect of over 60% in size
#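 Cell-based reporter: Huh7 stable for Rab9 promoter-driven luciferase, plated in reduced-serum medium with 10% FBS at 1500 cells/well, compound-treated 24 h at 37 °C, luminescence read after 10 min reagent.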
# ELG1 DNA repair: inhibitors of ELG1-dependent DNA repair in HEK293T cells; Potency, µM (doses to about 46.1 µM), most hits filed as inhibitors; hit rate 2.3% among 330,000; AID 504467; HEK293T ELG1-luciferase reporter, luminescence, 16 h; DNA damage induced by 5-fluorouridine; note: nearly all actives have a fitted effect of over 55% in size
#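 Quantitative HTS, concentration-response format. 2,000 cells/well co-treated with 5-fluorouridine and compound, 16 hr in 5% CO2 at 37 °C; ONE-Glo luminescence read after 30 min.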
# FLuc modulator: counter-screen for miR-21 project: firefly luciferase inhibitors or activators; AID 588342; purified FLuc, Km substrates, luminescence inhibition; Potency, µM (highest dose often 57.5 µM), most hits filed as inhibitors; hit rate 6.9% among 360,000; P08659; note: nearly all actives have a fitted effect of over 55% in size
# Target sequence (P08659 whole entry, looked up): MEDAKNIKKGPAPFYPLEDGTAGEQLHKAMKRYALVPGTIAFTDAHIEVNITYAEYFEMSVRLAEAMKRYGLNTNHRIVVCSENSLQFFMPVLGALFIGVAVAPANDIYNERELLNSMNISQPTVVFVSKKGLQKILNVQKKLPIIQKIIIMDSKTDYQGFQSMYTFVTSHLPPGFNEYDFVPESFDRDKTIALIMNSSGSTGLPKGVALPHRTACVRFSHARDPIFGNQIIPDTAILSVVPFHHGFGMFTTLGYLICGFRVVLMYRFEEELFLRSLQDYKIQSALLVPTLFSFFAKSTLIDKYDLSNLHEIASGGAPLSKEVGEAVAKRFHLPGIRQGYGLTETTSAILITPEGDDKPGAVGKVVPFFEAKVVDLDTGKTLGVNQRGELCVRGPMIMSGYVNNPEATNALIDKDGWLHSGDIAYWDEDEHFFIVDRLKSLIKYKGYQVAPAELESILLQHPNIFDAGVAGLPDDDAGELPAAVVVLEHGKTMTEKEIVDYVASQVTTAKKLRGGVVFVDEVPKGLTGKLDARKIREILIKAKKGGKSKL
#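 Purified P. pyralis luciferase, 10 nM final, with Km-level 10 uM D-luciferin and 10 uM ATP in 50 mM Tris acetate pH 7.5, 10 mM Mg acetate, 0.01% Tween-20, 0.05% BSA; 6-point qHTS titration about 60 µM downward; luminescence read.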
# SMN2 splice enh: SMN2 splice variant enhancement. Potency, µM (highest dose often 46.1 µM), most hits filed as activators. AID 1458. HEK293 SMN2-luciferase splicing reporter, luminescence, 30-36 h. hit rate 2.8% among 210,000; note: nearly all actives have a fitted effect of over 55% in size
#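 qHTS luciferase splicing reporter: luminescence rises when SMN2 exon 7 is included in transfected HEK293 cells. Compound exposure lasted 30-36 h at 37C, with 4.5 mM final sodium butyrate as control, followed by a ONE-Glo read.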
# Hits are given with their value; – = inactive; ? = inconclusive; · = no result given; [ ] = another dose, or the depositor's remark. Calls come from the whole dose curve; as a rule, active = well fitted curve in the direction sought with a large enough effect; inconclusive = small, poorly fitted or top-dose-only effect, or another doubt; inactive = no such curve, though single readings can be large; an effect the other way counts as inactive or inconclusive.
SMILES,ELG1 genotox,NPC1 promoter act,Rab9 prom act,ELG1 DNA repair,FLuc modulator,SMN2 splice enh
COc1cc(C(=O)OCC(=O)Nc2ccc(SC(F)F)cc2)cc(OC)c1OC,–,–,–,?,–,–
Oc1ccccc1N=Cc1sc2ccccc2c1Cl,–,–,–,–,2.1µM,–
Cc1ccc(C2=Nc3ccccc3N=C(C(Cl)Cl)C2)cc1,?,3.2µM,3.2µM,?,9.5µM,–
c1ccc(-c2nc3ccccc3s2)nc1,?,1.4µM,1.4µM,?,3.8µM,16µM
COCCn1ccc2c(OCC(=O)Nc3cc(OC)ccc3OC)cccc2c1=O,–,–,–,?,–,·
C=CCNC(=O)c1c(Cl)cnn1-c1ccc(C)cc1,?,2µM,3.2µM,?,17µM,·
COC(=O)[C@@]1(C)C[C@@H]1[C@@H](NC(=O)[C@@]1(C)C[C@@H]1[C@@H](NC(=O)[C@@]1(C)C[C@@H]1[C@@H](NC(=O)[C@@]1(C)C[C@@H]1[C@@H](NC(=O)OCc1ccccc1)c1ccccc1)c1ccccc1)c1ccccc1)c1ccccc1,·,·,·,·,·,–
CCCCNC(=O)C1(NC(=O)Nc2ccc(C)cc2)CCCCC1,–,–,–,–,–,–
OCCN(Cc1ccccc1)CC(O)COc1ccc2c(c1)OCO2 (centres undefined),–,–,–,–,–,·
O=C(Nc1ccccc1)Nc1cccc(NC(=O)Nc2ccccc2)c1F,–,–,–,?,?,·
O=C1NN(c2ccccc2)C(=O)/C1=C\c1coc2ccc(O)cc2c1=O,–,–,–,–,?,·
COc1cccc(/C=C2\SC(=S)N(CCC(=O)NC3C=CS(=O)(=O)C3)C2=O)c1 (centres undefined),–,–,–,4.6µM,4.8µM,·
Cc1ccc(/C=N/NC(=O)c2ccoc2C)o1,–,–,?,?,?,?
CC1CCN(S(=O)(=O)c2cc(C(=O)N3CCN(c4ncccn4)CC3)ccc2Br)CC1,–,–,–,18µM,–,–[1.84 µM]
CC(C)(C)OC(=O)NCCCC[C@H](NC(=O)c1nc[nH]c1C(=O)NC1CCN(C(=O)OC(C)(C)C)CC1)C(=O)OC(C)(C)C,–,–,–,16µM,–,·
COC(=O)C(NNc1ccccc1)(NC(=O)c1cccc(F)c1)C(F)(F)F (centres undefined),–,–,–,–,–,–
O=C1c2ccccc2C(=O)c2c(Nc3cc4c5c(ccc6c7ccc8c9c(cc(Nc%10cccc%11c%10C(=O)c%10ccccc%10C%11=O)c(c3c56)c97)-c3ccccc3C8=O)C(=O)c3ccccc3-4)cccc21,·,·,·,·,·,–[9.22 µM]
Cc1cnc(C(=O)OCC(=O)c2ccccc2)cn1,–,–,–,–,?,·
O=C(c1cc2c(=O)oc3ccccc3c2s1)N1CCN(c2ccccc2)CC1,·,·,·,·,–,–
Cc1oc(-c2ccc3c(c2)OCCO3)cc1C(=O)O,–,–,–,1.6µM,2.4µM,–
COc1ccccc1N/N=C(\C#N)C(=N)N1CCOCC1,–,–,–,–,–,?
CCOc1ccc(N2CCCn3c2nc2c3c(=O)n(CCc3ccccc3)c(=O)n2C)cc1,–,–,–,–,–,–
Oc1ccc(/C=N/Nc2nccnc2Cl)cc1,12µM,4µM,3.2µM,?,11µM,?
Cc1ccccc1OCC(=O)OCC(=O)NCc1ccccc1Cl,–,·,·,–,·,·
CCN(CC)S(=O)(=O)c1cc(NC(=O)C(C)N2CCN(c3ccccn3)CC2)ccc1C (centres undefined),–,–,–,21µM,–,–
SMILES,ELG1 genotox,NPC1 promoter act,Rab9 prom act,ELG1 DNA repair,FLuc modulator,SMN2 splice enh
CC(C)NC(=O)c1cc(-c2ccco2)on1,?,?,?,?,?,–
O=C(Nc1ccc(Cl)cc1)Nc1nnc(-c2ccncc2)s1,–,–,–,3.66µM,–,–
Cc1ccccc1/C(N)=N/OC(=O)c1ccc(F)cc1,?,?,?,?,1.3µM,–
C=CCn1c(SCC(=O)Nc2ccc(N3CCOCC3)cc2)nnc1-c1ccncc1,–,–,–,–,?,·
CCOc1ccc(CN2C(=O)c3ccccc3C2C(=O)NCCc2ccc(OC)c(OC)c2)cc1 (centres undefined),·,·,·,·,–,·
COc1ccc(NC(=O)NC2CCCCCCC2)cc1,9.2µM,0.89µM,1.4µM,?,6µM,·
O=C(CCl)N(c1ccccc1)c1ccccc1,–,–,–,21µM,–,·
CCC(C(=O)NCc1ccco1)N(C(=O)CNS(=O)(=O)c1ccc(C)cc1)c1ccccc1F (centres undefined),–,–,–,–,–,·
CCOC(=O)[C@H]1[C@H]2COc3ccc(OC)cc3[C@@H]2N2C(=O)c3ccccc3NC(=O)[C@@]12C,–,–,–,–,–,·
CCNC(=S)N/N=C/c1ccc(OCCOc2ccccc2C)cc1,–,–,–,–,–,–
Cc1ccc(OCCCCn2c(-c3ccc(Cl)cc3)nc3ccccc3c2=O)cc1,·,·,·,·,–,–
CC(=O)c1sc(NC(=O)c2cc(-c3ccccc3)nn2-c2ccccc2)nc1C,–,–,–,14.6µM,–,–
COc1ccc2cc(-c3ccon3)ccc2c1,?,?,?,?,3.01µM,·
Fc1ccccc1NC(=S)NCCc1ccc(Cl)cc1,?,?,?,?,19µM,·
CCOc1ccc(NC(=O)CSc2nnnn2C2CC2)cc1S(=O)(=O)N1CCCC1,–,–,–,–,–,·
Cc1cc(C(=O)COC(=O)c2cccn2C)c(C)n1Cc1ccco1,0.411µM,0.794µM,0.631µM,?,0.601µM,?
COc1cc2nc(CN3CCN(S(=O)(=O)c4cc(C)ccc4C)CC3)[nH]c(=O)c2cc1OC,–,·,·,14.6µM,·,·
CN(C)c1ccc(NC(=O)CCn2c(=S)oc3ccccc32)cc1,–,–,–,–,4.3µM,–
O=C(COc1ccc(Br)cc1Cl)NC1CCCCC1,?,2.82µM,1.41µM,?,3.01µM,?
O=C(O)c1cc2ccccc2[nH]1,·,·,·,·,·,–
O=C1/C(=C/c2ccccc2)Oc2cc(OC(=O)N3CCOCC3)ccc21,–,?,–,?,13µM,?
CN(C)c1ccc(N=Nc2nc3ccccc3n2C)cc1,–,–,?,?,0.019µM,·
CCn1cnc2cc(NC(=O)c3cccs3)ccc21,?,3.5µM,2.2µM,?,15µM,13µM
CCOc1ccc(NC(=O)Nc2ccc3nsnc3c2)cc1,–,–,–,?,?,–
CCc1ccc2nc(/N=C(\N)NC(=O)c3ccccc3)nc(C)c2c1,–,–,?,–,6µM,·
SMILES,ELG1 genotox,NPC1 promoter act,Rab9 prom act,ELG1 DNA repair,FLuc modulator,SMN2 splice enh
CCOc1ccc(C(=O)Nc2ccc(Cl)cn2)cc1Cl,?,2.51µM,2.51µM,?,4.78µM,?
Cc1ccccc1OCC(=O)Nc1ccc(S(=O)(=O)N2CCCC2)cc1,–,–,–,–,–,·
O=C1NC(=O)/C(=C/c2ccc(O)cc2)S1,?,–,?,?,15.1µM,·
O=C(Nc1ccccc1N1CCOCC1)c1cc2c(s1)CCCCC2,–,–,?,–,4.8µM,·
CCOC(=O)CSc1nnc(-c2ccc(Cl)cc2Cl)o1,–,–,–,–,8.49µM,–
CCCc1ccc(-c2cc(C(=O)NC3=NCCS3)c3ccccc3n2)cc1,?,1.12µM,4.47µM,?,0.338µM,·
COc1ccc(Cl)cc1NC(=S)NNC(=O)c1cccs1,–,–,–,–,27µM,·
